From PubChem BioAssay
In the library only some 1.8% were active in any assay of this set; here they are far more common.
LYPLA1 inh = counter-screen for PME1 inhibitors: inhibitors of human LYPLA1. hit rate 0.16% among 320,000. recombinant LYPLA1, FP-Rh probe fluorescence polarization. O75608. AID 2174. inhibition, % at 5.9 µM;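 active = inhibition above the mean of all tested compounds plus 3 SD, set per campaign, cut at about 14% in these data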;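 note: inhibitors block serine hydrolase probe labeling of LYPLA1 so polarization falls; 0% = enzyme with DMSO and 100% = wells lacking LYPLA1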
Target sequence (O75608 whole entry, looked up): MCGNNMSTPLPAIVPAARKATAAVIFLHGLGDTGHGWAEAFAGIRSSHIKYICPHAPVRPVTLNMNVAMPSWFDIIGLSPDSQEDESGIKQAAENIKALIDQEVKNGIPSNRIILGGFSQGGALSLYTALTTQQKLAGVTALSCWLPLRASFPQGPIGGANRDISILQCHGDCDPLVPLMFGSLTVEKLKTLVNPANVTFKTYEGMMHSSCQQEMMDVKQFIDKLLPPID
Fam108B inh = Fam108B inhibition, counter-screen for RBBP9 inhibitors; AID 1947; inhibition, % at 9.51 µM; recombinant Fam108B, FP-Rh probe fluorescence polarization; hit rate 0.33% among 300,000;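 active = inhibition above the screen mean inhibition plus 3 SD, computed separately per campaign, cut at about 18% in these data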;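 note: inhibitors lower polarization as less probe binds the enzyme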
LYPLA2 counter = counter-screen for PME1 inhibitors: inhibitors of human LYPLA2; O95372; recombinant LYPLA2, FP-Rh probe fluorescence polarization; inhibition, % at 5.9 µM; hit rate 0.38% among 320,000;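 active = inhibition above the screen-wide mean plus 3 SD, limit set per campaign, cut at about 26% in these data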;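 note: 0% = LYPLA2 with DMSO and 100% = wells lacking LYPLA2 enzyme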
PAD4 inh = PAD4 (human) enzyme inhibition; AID 485272; inhibition, % at 6.36 µM; recombinant PAD4, RCA probe fluorescence polarization; Q9UM07; hit rate 0.41% among 330,000;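 active = percent inhibition above a cutoff equal to the mean of all tested compounds plus 3 SD, cut at about 15% in these data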;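 note: 0% = PAD4 with RCA probe and DMSO and 100% = probe without PAD4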
PME-1 primary = PME-1 (human) inhibition; inhibition, % at 5.9 µM; recombinant PME-1, FP-Rh probe fluorescence polarization; hit rate 0.53% among 320,000; AID 2130;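 active = inhibition above the campaign mean of all compounds plus 3 SD, cut at about 26% in these data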;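 note: competitive labeling of PME-1 active site by serine hydrolase directed probe; 0% = PME-1 with DMSO and 100% = wells lacking PME-1 enzyme; inhibitors block probe labeling so polarization falls and inhibition rises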
GSTO1 inh = blocks human GSTO1 in RBBP9 counter-screen; recombinant GSTO1, activity-based probe fluorescence polarization; inhibition, % at 5.96 µM; hit rate 1.1% among 300,000; AID 1974;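 active = inhibition above the campaign mean inhibition plus 3 SD, cut at about 35% in these data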;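 note: 0% = GSTO1-1 with DMSO and 100% = wells lacking GSTO1-1 enzyme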
Target sequence (P78417 whole entry, looked up): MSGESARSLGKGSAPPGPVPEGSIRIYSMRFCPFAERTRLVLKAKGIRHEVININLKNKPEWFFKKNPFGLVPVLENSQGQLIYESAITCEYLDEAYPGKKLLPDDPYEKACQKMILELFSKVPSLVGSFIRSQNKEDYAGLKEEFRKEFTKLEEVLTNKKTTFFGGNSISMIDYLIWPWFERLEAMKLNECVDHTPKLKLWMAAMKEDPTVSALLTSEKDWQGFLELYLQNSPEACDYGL
LYPLA2 conf = counter-screen for PME1 inhibitors: confirmation of human LYPLA2 inhibitors. shares compounds with LYPLA2 counter. recombinant LYPLA2, FP-Rh probe fluorescence polarization. inhibition, % at 5.9 µM. hit rate 72% among 1,100;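 active = mean inhibition across replicates above the hit cutoff set in the primary screen, cut at about 26% in these data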;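 note: blocked labeling of the enzyme by serine hydrolase FP-Rh probe lowers polarization; 0% = enzyme with DMSO and 100% = wells lacking LYPLA2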
LYPLA2 ABPP = blocks human acyl-protein thioesterase 2 in gel ABPP; shares compounds with LYPLA2 counter; rhLYPLA2 in mouse brain proteome, gel ABPP FP-Rh; inhibition, % at 20 µM; hit rate 30% among 150;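 active = inhibition of LYPLA2 enzyme probe labeling above about 50%, limit read from the data; inactive = inhibition below that limit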;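 note: loss of FP-Rh probe labeling of the LYPLA2 gel band measured as band density; 0% = DMSO only control band and 100% = blank gel background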
PAD4 confirm = confirmation of human PAD4 inhibitors. shares compounds with PAD4 inh. inhibition, % at 6.36 µM. hit rate 28% among 1,200. AID 488796. recombinant PAD4, RCA probe fluorescence polarization;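 active = mean inhibition across replicates above the hit cutoff set by the earlier primary screen, cut at about 15% in these data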;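 note: inhibitors block active-site labeling by the probe so polarization falls; 0% = PAD4 with probe and DMSO and 100% = probe without PAD4 enzyme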
Numbers without * were called inactive; . = no result given.

SMILES	LYPLA1 inh	Fam108B inh	LYPLA2 counter	PAD4 inh	PME-1 primary	GSTO1 inh	PAD4 confirm	others
CCOc1ccc(C2C3=C(CCCC3=O)Nc3ccc4ncccc4c32)cc1 (stereo unspecified)	-2	2	-2	1	11	7	.
Cc1cc(C)cc(NC2=C(N)C(=O)c3ccccc3C2=O)c1	1	3	22	13	6	22	.
C/C(=C\C(=O)c1ccccc1)Nc1ccc(N2CCOCC2)cc1	-1	0	5	20*	1	6	6
NC(=O)c1cc([N+](=O)[O-])ccc1Nc1ccccc1	-1	2	39*	1	7	4	.	LYPLA2 conf=32*
Cc1ncc([N+](=O)[O-])n1CC(=O)Nc1ccc(Br)cc1	3	-1	46*	3	5	4	.	LYPLA2 conf=38*
O=C(N/N=C/c1cn(-c2cccs2)nc1-c1ccccc1)c1ccccc1O	-35	-37	-42	27*	-30	-29	-3
Cc1nnc(SCC(=O)NCc2ccc(F)cc2)[nH]c1=O	-3	3	-4	-1	-2	5	.
CC1=Nc2ccccc2/C1=C/c1sc(=O)n(CC(=O)N2CCCC2)c1O	-1	4	-4	-8	5	-4	.
C=CCN1C=C2C(=O)C(C)(OC(=O)c3cccs3)C(=O)C=C2C=C1CCCC(=O)OC (stereo unspecified)	4	-1	2	13	8	31	.
CC(C)[C@H](N)c1nnc(SCC(=O)c2ccc(Cl)cc2)o1	-1	1	-1	15*	-1	24	3
CCN1CCc2c(sc(NC(=O)Cc3ccccc3)c2C(N)=O)C1	-2	0	-4	-1	0	0	.
O=C(Nc1ccc2oc(-c3ccncc3)nc2c1)c1ccc2c(c1)OCCO2	9	-10	28*	-5	-9	7	.	LYPLA2 conf=24
Oc1ccc2ccccc2c1/C=N/n1cnnc1	1	0	9	-2	-4	6	.
Cc1nc([N+](=O)[O-])c(Br)n1CC(=O)c1ccc2ccccc2c1	1	-4	31*	-3	1	-17	.	LYPLA2 conf=30*
CC1(OC(=O)c2cccs2)C(=O)C=C2C=C(C3CC3)OC=C2C1=O (stereo unspecified)	4	6	8	-3	3	24	.
Cc1occc1C(=O)N1CCCC(N2CCN(c3cccc(C(F)(F)F)c3)CC2)C1 (stereo unspecified)	0	-3	28*	-4	0	4	.	LYPLA2 conf=28*
CC(=O)c1ccc(N2CCN(C(=O)Nc3ccc(Cl)cc3)CC2)cc1	14	4	27*	-8	-5	-4	.	LYPLA2 conf=18
COC(=O)c1ccccc1-c1ccc(C(c2c(C)[nH][nH]c2=O)c2c(C)[nH][nH]c2=O)o1	0	4	2	54*	-3	65*	13
O=C(CN1C(=O)NC2(CCCc3ccccc32)C1=O)Nc1ccccc1OC(F)F (stereo unspecified)	0	.	4	3	8	.	.
Cc1ccc(NC(=O)Cc2nnc(SCC(=O)Nc3ccc(N4CCOCC4)cc3)n2C)cc1	2	0	3	5	0	7	.
Cc1ccc(NC(=O)CSc2nnc(C3CC3)n2C)cc1S(=O)(=O)N1CCCCC1	-2	.	1	1	3	.	.
CC(C)c1ccc(N=c2c([N+](=O)[O-])nn(-c3ccc4c(c3)OCCO4)n2O)cc1	-4	-2	8	18*	6	-3	2
Cc1[nH]c(=S)c(C#N)c(-c2ccco2)c1C(=O)N(C)C	-1	2	1	19*	3	6	12
CC(=O)N1CCN(C(=O)c2ccc3c(c2)S(=O)(=O)c2ccccc2C3=O)CC1	3	10	32*	2	-3	4	.	LYPLA2 conf=32*
Cc1ccc(NC(=O)CSc2nc(=O)n(CCN(C)C)c3c2CCCC3)cc1Cl	-5	0	3	0	1	-15	.
SMILES	LYPLA1 inh	Fam108B inh	LYPLA2 counter	PAD4 inh	PME-1 primary	GSTO1 inh	PAD4 confirm	others
Cc1ccc(-c2csc3ncnc(N4CCN(S(=O)(=O)c5cccs5)CC4)c23)cc1	-2	.	-3	1	-5	.	.
CN(CC(=O)O/N=C(\N)c1ccc([N+](=O)[O-])cc1)S(=O)(=O)c1ccccc1	-1	2	29*	0	-4	1	.	LYPLA2 conf=18
CC(C)c1cccc(C(C)C)c1NC(=O)CN1C(=O)NC2(CCCCCCC2)C1=O	-2	.	-3	18*	4	.	8
Cc1ccc(C2NNC(=O)C2NC(=O)c2ccccc2)cc1 (stereo unspecified)	-6	-7	-5	-8	3	3	.
Cc1cc2oc(=O)sc2cc1NS(=O)(=O)c1ccccc1	-2	1	-5	20*	-8	28	-5
O=C(CN1C(=O)NC2(CCCC2)C1=O)NCc1cccc(Cl)c1	.	.	.	8	.	.	.
O=[N+]([O-])c1ccc2nnn(O)c2c1	-3	11	4	-2	8	7	.
COc1ccccc1NC(=O)CCC(=O)OCc1ccc([N+](=O)[O-])cc1	-1	-4	0	-8	-6	-6	.
CN(C)c1ccc(NC(=S)c2ccc3ccccc3n2)cc1	-6	8	-2	38*	4	30	6
CN(C(=O)c1ccc(NC(=O)Cc2ccc(NC(=O)C3CCCN(C(=O)C4CCCCC4)C3)cc2)cc1)C1CC1 (stereo unspecified)	8	.	57*	-1	3	.	.	LYPLA2 conf=51*;LYPLA2 ABPP=13
Cc1cccc(N2CCN(C(=O)Cc3ccc(-n4c(=O)[nH]c5ccsc5c4=O)cc3)CC2)c1C	0	3	67*	-1	-12	0	.	LYPLA2 conf=68*;LYPLA2 ABPP=56*
NNc1nc(C(F)(F)F)nc2ccccc12	-9	4	-3	-3	-1	-13	.
O=C(c1ccc(N2CCCC2=O)cc1)N1CCN(c2ccc(Cl)cc2)CC1	0	-3	53*	-5	2	3	.	LYPLA2 conf=55*;LYPLA2 ABPP=40
Cc1c(Cc2ccccc2)c(=O)oc2cc(OCc3ccc(C(=O)O)cc3)ccc12	13	-3	28*	-5	-4	-10	.	LYPLA2 conf=52*;LYPLA2 ABPP=24
CCCCn1c(N)c(S(=O)(=O)c2ccc(C)cc2)c2nc3ccccc3nc21	-14	-12	-22	-4	0	-15	.
CCN(Cc1ccc(OC)c(F)c1)C(=O)/C=C/c1ccc(S(=O)(=O)N2CCOCC2)cc1	-5	.	-6	-3	2	.	.
